Data: PubChem BioAssay AID540308 (The Scripps Research Institute Molecular Screening Center, 2011)
The campaign covered roughly 360,000 compounds. About 3,500 (0.97%) were called active.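 Rule for the calls: active = activation above a per-plate cutoff, the mean activation of sample wells on that plate plus 3 SD (cut at about 8% in these data); inactive = the rest.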 The sample as a whole holds a higher share of actives than the screen did.

target: Melanocortin receptor 4 (Homo sapiens) (UniProt P32245); test: activators of MC4R beta-arrestin recruitment – cell-based, luminescence, agonist arm of biased-ligand search, primary screen (AID 540308); conditions: U2OS MC4R beta-arrestin complementation, at 8.9 µM, active compounds read high, percent of melanotan II response, DMSO zero
Sequence (P32245 whole entry, looked up): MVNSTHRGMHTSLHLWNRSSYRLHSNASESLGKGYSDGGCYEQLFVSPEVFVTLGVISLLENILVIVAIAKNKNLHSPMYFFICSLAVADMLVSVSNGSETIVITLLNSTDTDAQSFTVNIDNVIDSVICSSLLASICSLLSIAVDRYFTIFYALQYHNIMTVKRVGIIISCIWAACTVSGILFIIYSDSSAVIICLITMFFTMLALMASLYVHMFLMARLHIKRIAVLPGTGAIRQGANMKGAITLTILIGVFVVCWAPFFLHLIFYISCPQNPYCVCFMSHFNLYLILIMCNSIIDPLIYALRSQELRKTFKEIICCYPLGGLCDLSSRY

| Structure (SMILES) | activation |
| --- | --- |
| CSc1ccc(CNC(=O)C2(C)CCCN2C)cc1 (stereo not drawn) | 1.3% (inactive) |
| Cc1ccc(CCC(=O)Nc2ncc(Cc3cc(Cl)ccc3Cl)s2)o1 | 10.3% (active) |
| CC1(C(=O)Nc2ccc3c(c2)OCCO3)CCN1C(=O)Cc1cc(F)ccc1F (stereo not drawn) | -0.93% (inactive) |
| OC[C@@H]1CN(C2CCCC2)C[C@H](n2cnc3c(NC4CCC4)ncnc32)O1 | -0.37% (inactive) |
| Cc1nc2nc(SCC(=O)Nc3cccc(F)c3)[nH]c2cc1Br | 4.22% (inactive) |
| O=C1CC(NNc2ccccc2)C(=O)N1c1cccc(Cl)c1 (stereo not drawn) | 2.47% (inactive) |
| CCCC(=O)N1CCC1(C)C(=O)Nc1ccc(-n2cncn2)cc1 (stereo not drawn) | 0.24% (inactive) |
| COc1ccc(-n2nnnc2SCC(=O)NCc2cccs2)cc1 | -3.21% (inactive) |
| CC1(C(=O)NS(=O)(=O)c2ccc(Cl)cc2)CCN1C(=O)CC1CCCC1 (stereo not drawn) | 1.72% (inactive) |
| COCCN(CC(=O)Nc1ccccc1C)S(=O)(=O)c1ccc(S(=O)(=O)N2CCCC2)cc1 | -3.53% (inactive) |
| CCCC/C=C/c1cccc2nncn12 | 0.76% (inactive) |
| O=C(NCc1cccc(C(F)(F)F)c1)c1ccc2sc(COCCO)nc2c1 | -1.45% (inactive) |
| CC(=O)Nc1ccc(-c2ccnc3c2CC(C(=O)NC(C)C)O3)cc1 (stereo not drawn) | -1.59% (inactive) |
| CCc1nc2c(OCc3ccc(Cl)cc3Cl)cccn2c1N(C)C(=O)C(C)C | -0.09% (inactive) |
| COc1ccc2oc(=N)c(C(=O)Nc3ccc(Br)cc3)cc2c1 | 1.15% (inactive) |
| CCOC(=O)C1(Cc2cccc(OC)c2)CCCN(C(=O)CCSC)C1 (stereo not drawn) | -1.03% (inactive) |
| CCc1cccc(NC(=S)N(CCN(C)C)C2CCN(C(C)C)CC2)c1 | -0.19% (inactive) |
| CCCOc1ccc(C(=O)C(CCC(CNCC)C(=O)c2ccc(OCCC)cc2)CNCC)cc1 (stereo not drawn) | 24.6% (active) |
| CC1(C(=O)NS(=O)(=O)c2ccccc2)CCN1C(=O)Cc1ccc(-c2ccccc2)cc1 (stereo not drawn) | -1.08% (inactive) |
| COc1cc(/C=N/NC(=O)Nc2ccccc2)ccc1OCCOc1ccccc1C | 21.2% (active) |
| CCOC(=O)/C(C#N)=C/c1ccc(OCC(=O)Nc2ccccc2)c(OC)c1 | 8.67% (active) |
| Cc1ccc(CN2C(=O)CCC2C(=O)NCCCN2CCCCC2C)cc1 (stereo not drawn) | -0.33% (inactive) |

| Structure (SMILES) | activation |
| --- | --- |
| Fc1ccc(-c2csc(-c3ccc(C4SCCS4)cc3)n2)cc1F | 1.21% (inactive) |
| CCOC(=O)c1[nH]c2c(c1-c1ccccc1)C(=O)CC(c1ccc(Cl)cc1)C2 (stereo not drawn) | 13.1% (active) |
| CCOC(=O)c1c(NC(=O)C2CCN(S(=O)(=O)c3ccc(Cl)cc3)CC2)sc2c1CCCC2 | 2.72% (inactive) |
| Cc1ccccc1S(=O)(=O)NC(=O)C1(C)CCN1C(=O)C1(c2ccc(Cl)cc2)CC1 (stereo not drawn) | 0.06% (inactive) |
| COc1ccc(C(C)C)cc1-c1ccc2nncn2c1 | 0.08% (inactive) |
| CCc1nc2ccc(C(=O)Nc3cc(-c4ccccc4)ccc3OC)cn2c1N(CC)CC(=O)N(C)C | 1.77% (inactive) |
| CCNC(=O)C1CCCN(C(=O)c2cc(F)ccc2C)CC1 (stereo not drawn) | 1.6% (inactive) |
| CCOC(=O)c1c(C)oc2cc(Sc3ccccc3)c(O)c(O)c12 | 2.95% (inactive) |
| Cc1cccc(NC(=O)Nc2cccc(Oc3c(F)c(F)c(F)c(F)c3F)c2)c1 | 15.8% (active) |
| COc1ccc(/C=C2/SC(=O)N(CCCCCC(=O)Nc3ccccc3C(=O)O)C2=S)cc1 | -0.47% (inactive) |
| O=C(c1cc(-c2cccc(O)c2)on1)N1CCc2ccccc2C1 | 11.5% (active) |
| COc1cccc(C(NC(C)=O)c2nc(-c3ccccc3OC)cs2)c1 (stereo not drawn) | -0.26% (inactive) |
| COC(=O)c1cc(C(=O)N(Cc2ccccc2)c2ccccn2)cc([N+](=O)[O-])c1 | 2.05% (inactive) |
| Cc1ccccc1S(=O)(=O)NC(=O)C1(C)CCN1C(=O)Cc1ccc(Cl)cc1Cl (stereo not drawn) | -1.27% (inactive) |
| COc1ccccc1N1CCN(C(=O)C(=O)N/N=C/c2ccccc2F)CC1 | -3.16% (inactive) |
| Cc1ccc(-c2nn(-c3ccccc3)cc2/C=C2\SC(=S)N(CCCCCC(=O)O)C2=O)o1 | 8.64% (active) |
| OC[C@@H]1CN(Cc2cccs2)C[C@H](n2cnc3c(Nc4ccccc4)ncnc32)O1 | 0.44% (inactive) |
| COCCNC(=O)C1CCCN(Cc2ccccc2Cl)CC1 (stereo not drawn) | -0.57% (inactive) |
| Cc1nn(-c2ccccc2)c(NC(=O)c2cccs2)c(-c2ccc(Cl)cc2)c1=O | -1.07% (inactive) |
| O=C(Nc1ccon1)c1nc[nH]c1C(=O)NCc1ccccc1 | -0.8% (inactive) |
| CC(=O)Nc1cccc(-c2cc(NC=O)c3ncc(-c4ccc(F)c(Cl)c4)n3c2)c1 | 5.15% (inactive) |
| O=C(c1cc2cc(F)ccc2[nH]1)N1CCN(c2ccc(F)cc2)CC1 | 9.41% (active) |

| Structure (SMILES) | activation |
| --- | --- |
| CCCCNC(=O)CSc1nc2n[nH]c(C)c2c(=N)n1-c1cccc(Cl)c1C | -1.55% (inactive) |
| CC(=O)NC(c1ccccc1)c1nc(-c2ccccc2C)cs1 (stereo not drawn) | 0.3% (inactive) |
| CCN(CC)c1ncnc2c1ncn2[C@H]1CN(Cc2cccs2)C[C@@H](CO)O1 | 0.8% (inactive) |
| Cc1ccc(F)c(S(=O)(=O)NC(=O)C2(C)CCN2C(=O)c2ccco2)c1 (stereo not drawn) | 0.44% (inactive) |
| COc1ccc(-c2ccc(C(=O)NC(C)C)c3occc23)c(C)c1 | 1.66% (inactive) |
| CCSc1nc2sc3c(c2c(=O)[nH]1)CC(C)(C)OC3 | -0.6% (inactive) |
| O=C(NNc1cc(Cl)ccc1Cl)c1cccnc1Cl | -2.02% (inactive) |
| O=C(COC(=O)c1ccccc1)Nc1ccccc1Sc1ccccc1 | -0.01% (inactive) |
| COC(=O)c1cc(S(=O)(=O)N2CCN(c3cc(C)ccc3C)CC2)c[nH]1 | 9.07% (active) |
| COc1ccc(-c2cc(NC=O)c3ncc(-c4cc(OC)c(OC)c(OC)c4)n3c2)c(OC)c1 | 7.55% (inactive) |
| COc1cccc(C(NC(C)=O)c2nc(-c3cnc4ccccc4c3)cs2)c1 (stereo not drawn) | -2.35% (inactive) |
| CC(=O)Nc1cccc(-c2cc(NC(C)=O)c3ncc(-c4ccccc4)n3c2)c1 | 6.05% (inactive) |
| CCOCC(=O)Nc1cc(OC)c(Cl)cc1OC | -0.35% (inactive) |
| CC(=O)Nc1cccc(-c2ccnc3c2CC(C)(C(=O)NCc2ccco2)O3)c1 (stereo not drawn) | 0.36% (inactive) |
| CSc1ccccc1OCc1cc(C(=O)N2C[C@H]3CC[C@H]2C3)no1 | -3.22% (inactive) |
| COc1cc(SC)ccc1C(=O)Nc1nc(C)cs1 | -0.94% (inactive) |
| O=C(Nc1ncc2c(n1)CC(c1ccco1)CC2=O)c1ccc(Cl)cc1 (stereo not drawn) | -1.23% (inactive) |
| C/C(=N\Nc1ccc(Cl)nn1)c1ccccc1O | -0.38% (inactive) |
| O=C(NCCNc1ccc([N+](=O)[O-])cc1)c1cccc2c(Br)cccc12 | 8.32% (active) |
| COc1ccc(Br)c(Cn2c(C)c(C(=O)NCc3cccs3)sc2=O)c1 | 0.68% (inactive) |
| CCc1nc2ccc(C(=O)NC3CCN(Cc4ccccc4)CC3)cn2c1N(CC)CCOC | 4.51% (inactive) |
| CCCCNc1c(-c2cccc(Sc3ccc(OC)cc3)c2)nc2ccccn12 | 13.9% (active) |

| Structure (SMILES) | activation |
| --- | --- |
| COc1ccc(NC(=O)CN(C)C(=O)c2ccc(COc3ccccc3)o2)cc1 | -0.54% (inactive) |
| CCOc1ccc(/C=C/C(=O)OCC(=O)c2ccccc2OC)cc1OC | 12.9% (active) |
| Cc1nc2c(OCc3cccc(Cl)c3)cccn2c1N(C)CC1CC1 | -0.13% (inactive) |
| CS(=O)(=O)N1CCCCC1c1cc(C(=O)NCc2ccccc2)no1 (stereo not drawn) | 0.31% (inactive) |
| CCOC(=O)C1CCCN(C(=O)c2cccc3ccccc23)CC1 (stereo not drawn) | -0.59% (inactive) |
| Cc1cccc(NC(=S)Nc2ccc(Cl)c(Cl)c2)c1 | 8.62% (active) |
| O=C(NC1CC1)c1cccc(Br)c1 | -2.46% (inactive) |
| CC(=O)c1cccc(-c2cnc3c(NC=O)cc(-c4ccc(N(C)C)cc4)cn23)c1 | 10% (active) |
| CCCNC(=O)C1(C)CCCN(Cc2c(C)nn(-c3ccccc3)c2C)C1 (stereo not drawn) | 0.24% (inactive) |
| Cc1c(-c2ccccc2)n[nH]c1C(=O)N=Nc1c(O)[nH]c2ccccc12 | 17.7% (active) |
| COCCNc1ncnc2c1ncn2[C@H]1CN(CCN2CCOCC2)C[C@@H](CO)O1 | -1.53% (inactive) |
| CNc1cnc(-c2cc(OC)c(OC)c(OC)c2)cn1 | 0.24% (inactive) |
| Cc1ccc(CNC(=O)Nc2nnc([C@H]3C[C@H](O)[C@@H](CO)O3)s2)cc1 | -0.78% (inactive) |
| O=C(NCCO)c1cccc(-c2cccc3nccn23)c1 | -1.27% (inactive) |
| CC(C)c1ccc(CC(=O)N2CCC2(C)C(=O)NS(=O)(=O)c2ccc(C(C)(C)C)cc2)cc1 (stereo not drawn) | 0.36% (inactive) |
| COc1cccc(CNc2nc3cc(-c4csc5ccccc45)sc3c(=O)n2C)c1 | 6.53% (inactive) |
| Cc1ccc(C(NC(=O)C2CCN(CCOc3ccc(Cl)cc3Cl)CC2)c2ccccn2)cc1 (stereo not drawn) | 4.91% (inactive) |
| COc1ccc(C(=O)n2nc(C)c(Br)c2C)cc1OC | 1.71% (inactive) |
| Cc1cccc(CNC(=O)c2sc(=O)n(Cc3ccccc3C)c2C)c1 | 0.16% (inactive) |
| CC(=O)c1cccc(-c2cnc3c(NC=O)cc(-c4cccc(C(=O)N(C)C)c4)cn23)c1 | 6.06% (inactive) |
| COc1ccc(NC(=O)C2=C(C)NC(=O)NC2c2ccccc2[N+](=O)[O-])cc1 (stereo not drawn) | -2.18% (inactive) |
| COc1cccc(-c2cc3nc(NCc4ccccc4OC)n(C)c(=O)c3s2)c1 | 6.31% (inactive) |
